# Rows were chosen to be rich in hits. Some 8.1% of all compounds tested hit in one or more screens of this group.
# MCF10A rereplic: induces DNA re-replication in MCF 10a normal breast cells | Potency, µM (top dose mostly 46.1 µM), for inactives: top-dose activity, positive = re-replication, hits mostly activators | AID 624296 | MCF 10A DNA re-replication, Hoechst nuclear intensity, 48 h | hit rate 2.9% among 350,000; also: % of control where 0% means no effect; nearly all actives have a fitted effect of over 50% in size
# ELG1 DNA repair: inhibitors of ELG1-dependent DNA repair in HEK293T cells. HEK293T ELG1-luciferase reporter, luminescence, 16 h; DNA damage induced by 5-fluorouridine. Potency, µM (highest dose often 46.1 µM), for inactives: at the highest dose activity change, negative = inhibition, usual class: inhibitors. hit rate 2.3% among 330,000; also: % is scaled to controls: 0 for no effect and ±100 for the full control effect; nearly all actives have a fitted effect of over 55% in size
#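 HEK293T cells expressing luciferase-tagged ELG1 (2,000/well) received 5-Fluorouridine plus compound or DMSO for 16 hr at 37 °C. Luciferase was read by ONE-Glo luminescence after 30 min at room temperature.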
# KB-V1 cytotox: kills drug-selected multidrug resistant KB-V1 cells; Potency, µM (titrated, usually from 46.1 µM), hits mostly cytotoxic; KB-V1 MDR cells viability, CellTiter-Glo, 72 h; hit rate 3.4% among 400,000; also: % is scaled to controls: 0 for no effect and ±100 for the full control effect; nearly all actives have a fitted effect of over 60% in size
#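 Cytotoxicity toward P-gp-expressing KB-V1 cells was determined as loss of CellTiter-Glo luminescence after 72 h at 37 degrees C. Compounds were tested in quantitative HTS format across a concentration range, with curves fitted to normalized data.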
# KB-3-1 tox: kills parental KB-3-1 adenocarcinoma cells. Potency, µM (series often up to 46.1 µM), hits mostly cytotoxic. KB-3-1 viability, CellTiter-Glo ATP luminescence, 72 h. hit rate 1.4% among 400,000. AID 1347075; also: % is scaled to controls: 0 for no effect and ±100 for the full control effect; nearly all actives have a fitted effect of over 60% in size
#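 72 h, 37 °C compound treatment of KB-3-1 parental cells; CellTiter-Glo added, 10 min, luminescence read. Data corrected against DMSO-only plates and normalized before curve fitting.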
# SW480 rerep: inducers of DNA re-replication in SW480 colon cancer cells; hit rate 1.8% among 340,000; SW480 DNA re-replication, Hoechst DNA content imaging, 48 h; AID 624297; Potency, µM (doses to about 46.1 µM), for the others: at the highest dose re-replication activation, usual class: activators; also: % of control where 0% means no effect; nearly all actives have a fitted effect of over 55% in size
#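 SW480 cells exposed to compounds for 48 hr at 37 C, 5% CO2, then Hoechst-stained 40 min. Nuclear DNA content imaged by fluorescence scanning (405 nm excitation, 500-530 nm emission); re-replication scored as increased high-intensity nuclei.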
# * marks the source's active call; other numbers are inactive results; i = inactive; ? = inconclusive; nt = no result shown; [ ] = remark or other dose. Calls follow the shape of the dose curve; as a rule, active = well fitted curve in the direction sought with a large enough effect; inconclusive = small, poorly fitted or top-dose-only effect, or another doubt; inactive = no such curve, though single readings can be large; an effect the other way counts as inactive or inconclusive. Potency is read from the fitted curve at half-maximal effect.
SMILES,MCF10A rereplic,ELG1 DNA repair,KB-V1 cytotox,KB-3-1 tox,SW480 rerep
O=C(N/N=C/c1cc([N+](=O)[O-])ccc1O)c1c[nH]c2ccccc12,12%,8.2µM*,?,?,8%
Cc1cccc(Nc2nc(N3CCOCC3)nc(N3CCOCC3)n2)c1,5%,7.3µM*,i,i,28%
CC(C)(C)c1ccc(C(=O)Nc2ccc(NC(=O)C(=O)O)cc2)o1,-2%,-6%,?,i,-751%[1.84 µM]
CCOC(=O)C1CCCN(C(=O)c2cc(-c3ccc(C)cc3)nc3ccccc23)C1 (centres undefined),?,?,12µM*,i,-1%
Cc1ccc(C)c(NC(=O)CSc2ccc(S(=O)(=O)N3CCCC3)cn2)c1,7%,-16%,i,i,3%
S=C(Nc1ccccc1Cl)N(CCCN1CCOCC1)Cc1ccco1,4%,-2%,21µM*,i,-3%
O=C(Nc1ccc2c(c1)OCO2)C(=O)c1c[nH]c2ccccc12,16%,?,i,6.5µM*,2%
COc1ccc(N2CCN(C(c3cccs3)C(C)NS(=O)(=O)c3ccccc3)CC2)cc1 (centres undefined),?,?,?,21µM*,-4%
Cc1ccc(NC(=O)CC2Nc3ccccc3NC2=O)cc1Cl (centres undefined),2.6µM*,?,i,?,16µM*
Cc1ccc2nc(C)cc(SCC(=O)N/N=C/c3ccco3)c2c1,2%,-1%,i,i,18%
COc1ccccc1NC(=S)N(Cc1ccco1)Cc1cc2cc(C)ccc2[nH]c1=O,?,16µM*,?,1.8µM*,?
O=c1c(O)c(-c2ccccc2)oc2ccccc12,?,nt,i,i,5%
Cc1cccn2c(=O)c3cc(C(=O)NCc4cccnc4)c(=N)n(CC4CCCO4)c3nc12 (centres undefined),2.3µM*,0%,i,i,?
Cc1cc(NC(=O)CSc2nc(CCC3CCCC3)nc3ccccc23)no1,-184%[0.0737 µM],?,i,i,3%
O=C(CCNC(=O)c1ccco1)NCCN1C(=O)S/C(=C\c2ccc(F)cc2)C1=O,-3%,?,i,i,1%
CC1(C(=O)NCc2ccco2)Cc2c(-c3cccc(C(N)=O)c3)ccnc2O1 (centres undefined),nt,nt,i,10µM*,nt
O=c1ccc2cc3c(-c4ccccc4)coc3cc2o1,23µM*,16%,6.5µM*,18µM*,0%
CCOC(=O)c1c(CN2CCOCC2)n(-c2ccccc2)c2cc(Br)c(OC)cc12,23µM*,?,18µM*,?,?
C=CCn1c(SCc2c(C)noc2C)nc2cc(C(=O)O)ccc2c1=O,2.9µM*,?,?,?,?
COc1cccc(-n2nnc3c(=O)n(Cc4ccc(C)cc4)cnc32)c1,14%,-1%,?,i,0%
COc1ccc(S(=O)(=O)NCc2ccccn2)cc1NC(=O)c1ccc(C)cc1,?,?,?,9.2µM*,2%
Cc1[nH]c2ccccc2c1/C=N/Nc1ccccc1[N+](=O)[O-],4%,?,?,?,-4%
Cc1cc(C(=O)COC(=O)c2ccc(O)cc2O)c(C)n1-c1ccc(OC(F)F)cc1,?,-10%,?,16µM*,0%
O=C(O)CSc1ncnc2nc[nH]c12,-3%,-3%,i,i,-2%
CSc1nccc(-c2cc(Cl)sc2Cl)n1,-7%,4%,i,i,2%
SMILES,MCF10A rereplic,ELG1 DNA repair,KB-V1 cytotox,KB-3-1 tox,SW480 rerep
CCOc1ccccc1C(=O)N/N=C/c1coc2ccc(Cl)cc2c1=O,15µM*,8%,i,?,15µM*
Cc1ccc(Cl)cc1N1CCN(C(=O)Cn2ccc3ccccc3c2=O)CC1,?,?,?,i,-3%
O=C(Nc1nncs1)C(Sc1ccccc1)c1ccccc1 (centres undefined),-55%,-7%,21µM*,i,-59%
COc1cc(C(=O)Nc2ccc(Nc3ccccc3)cc2)cc(OC)c1OC,21µM*,?,i,i,26%
CCCCN(C(=O)c1cccc(S(=O)(=O)N2CCN(Cc3ccccc3)CC2)c1)c1ccccc1,8%,3%,i,i,-6%
Cc1nn(C)c(C)c1S(=O)(=O)N(CC(=O)NC1CCCCCC1)c1ccc(C(C)C)cc1,12µM*,0%,i,i,-2%
CN1CCc2c(sc3c2C(=O)NC(c2cn(Cc4ccccc4)c4ccccc24)N3)C1 (centres undefined),?,?,15µM*,9.2µM*,?
C[C@H](CO)N1C[C@H](C)[C@@H](CN(C)Cc2ccc(Cl)c(Cl)c2)OCc2cnnn2CCCC1=O,nt,nt,i,?,nt
O=c1c(-c2ccccc2)c(-c2ccccc2)oc2cc(O)cc(O)c12,2%,-22%,i,i,-1%
COc1ccccc1OCCSc1nc2ccc([N+](=O)[O-])cc2s1,9%,-19%,?,i,nt
COc1ccc2oc(C(=O)OCC(=O)NC(C)c3ccccc3)c(C)c2c1 (centres undefined),?,5%,i,i,?
Fc1cccc(Nc2ncnc3[nH]ncc23)c1,4.1µM*,-3%,i,i,-25%
Cc1cccc2cc(C#N)c(NCCCn3ccnc3)nc12,?,?,15µM*,i,?
CSc1nc2nc3c(cn2n1)C(=O)CC(c1ccccc1)C3 (centres undefined),-1%,-1%,13µM*,i,-11%
COc1cc(OC)cc(-c2nc3ccccc3c(=O)n2OC(=O)c2ccc(Br)cc2)c1,-9%,-25%,?,i,?
COC(=O)c1cccc(Cn2nc(C)c([N+](=O)[O-])c2C)c1,4%,-18%,?,i,0%
Cn1cc([N+](=O)[O-])c(C(=O)Nc2ccn(C34CC5CC(CC(C5)C3)C4)n2)n1,?,9%,15µM*,4.6µM*,?
CCOC(=O)c1cc(-c2ccccc2)n(CC(=O)Nc2ccc(OC)cc2OC)c1C,nt,nt,i,i,nt
Cc1ccc(NS(=O)(=O)c2cccc(C(=O)Nc3cccnc3)c2)c(C)c1,8%,?,i,?,-7%
Cn1c(SCC(=O)Nc2cccnc2Cl)nnc1-c1ccco1,-62%,7%,i,i,-27%
CC(OC(=O)[C@@H](NC(=O)OCc1ccccc1)C(C)C)C(=O)Nc1ccc(N2CCOCC2)cc1 (some centres undefined),-7%,nt,?,i,3%
COC(=O)c1ccc2c(=O)n(C3CCCCC3)c(SCC#N)nc2c1,16%,?,i,i,-7%
C/C(=N\NC(=O)C(C)n1nc(C)c([N+](=O)[O-])c1C)c1ccccc1O (centres undefined),?,-12%,2.3µM*,?,4.6µM*
CCOC(=O)c1c(/N=C/N(C)C)sc(/C=N/Nc2ccccc2)c1-c1ccccc1,21µM*,-10%,i,i,?
CCOC(=O)c1c(C)[nH]c(C(=O)N/N=C/c2ccc(OC)c(OC)c2)c1C,14%,-9%,i,?,?
O=S(=O)(c1ccccc1)c1cnc(-c2cccnc2)nc1-c1ccccc1,9%,4%,8.2µM*,i,-7%
